# Test results published in PubChem BioAssay AID504327 (National Center for Advancing Translational Sciences (NCATS), 2011).
# “And” between values parts separate entries of the source, which are not always exact repeats. Equal values may be shown once. About 820 (0.21%) of roughly 390,000 compounds were called active. Roughly 3% stayed inconclusive and do not appear here. Calls come from the whole dose curve; as a rule, active = well fitted inhibition curve with a large enough effect; inconclusive = small, poorly fitted or top-dose-only effect, or another doubt; inactive = no such curve, though single readings can be large or run the other way. Shown is part of a subset that was picked to be rich in actives. More than one record can exist for a structure, and the calls need not agree. Non-standard residues stand in square brackets, D forms with d. Residues, ends and D or L forms follow the SMILES beside them. Groups on a side chain read outwards from the residue. *: point of attachment. X1 = CCC(C)C(N)C1=NC(C(=O)*)CS1; Orn = NCCC[CH](N)C(=O)O
# Target: Histone acetyltransferase KAT2A (Homo sapiens) (UniProt Q92830)
# Assay: qHTS Assay for Inhibitors of GCN5L2
# Conditions: GCN5L2 HAT assay, ThioGlo1 CoA-SH fluorescence; series mostly up to 58.9 µM; activity change, negative = inhibition: at the top concentration
# Source text: Histone acetyltransferase (HAT) enzymes transfer a […] group from acetyl-coenzyme A to the epsilon-amino group of conserved lysine residues of N-terminal histone tails. Acetylation results in charge neutralization of this positively charged amino acid, decreasing interactions with the […] backbone and making the DNA more accessible for transcription. HATs have been recognized as an emerging drug target for treatment of cancer, diabetes, asthma, chronic obstructive pulmonary disease, cardiac disease, and viral infection. Protein identified with HAT activity include the […] like 2 (GCN5L2, a.ka. Histone acetyltransferase KAT2A) which acetylates histone H3 at Lys9, 14, 18, 13, and to lesser extent histones H4 and H2B. This activates transcription of the gene by modulating chromatin structure and installing the acetyllysine recognition mark for bromodomain-containing coactivator proteins.
# A quantitative high throughput screen was developed to identify small molecule inhibitors. The assay is based on the principle that it measures formation of reduced CoA with the pro-fluorescent maleimide derivative ThioGlo1 that becomes fluorescent upon reaction with the free thiol of CoA.
# A large number of artifacts are expected in this primary screen, compounded by the assay format (fluorescent artifacts) and by the high top concentration tested for each substance. This BioAssay data deposition should be used with caution, and counterscreen and secondary assay validation is essential since very few actives from the primary screen are expected to be true inhibitors of GCN5L2.
# [2] Yasgar, et al. Compound Management for Quantitative High-Throughput Screening. JALA. 2008 Apr;13(2):79-89.
# [3] Inglese, et al. Quantitative high-throughput screening: a titration-based approach that efficiently identifies biological activities in large chemical libraries. Proc Natl Acad Sci. 1;103(31):11473-8. 2006. PMID: 16864780
# NIH Molecular Libraries Probe Production Network [MLPCN]
# NIH Chemical Genomics Center [NCGC]
# Structural Genomics Consortium (SGC)
# To each well of a 1,536w plate, 3ul of GCN5L2 (final concentration 20nM, in 50mM HEPES, 0.1mM EDTA (pH 7.5), 0.01% Tween-20 buffer) are added using a Kalypsys dispenser. Only buffer is added to some wells as a control. A Kalypsys pin-tool transferred 23nl of library compound solution in DMSO to each well, as well as the control inhibit garcinol. . Following a 15 min incubation of enzyme with compounds at room temperature, 1ul mixture of ThioGlo1 (50uM final), H3(1-25) peptide (75uM final), and Acetyl-CoA (70uM final) is added. Plates are read immediately on the ViewLux (PerkinElmer) (Ex340nm/Em540nm) for a 0 min read, incubated for 20 min at room temperature, and read again on the ViewLux with the same settings. The initial read was carried out to identify compounds that are potentially fluorescent.
# % is set by controls: 0 for no effect and ±100 for the full control effect; potency is the fitted concentration of half-maximal effect.
# Sequence of Histone acetyltransferase KAT2A (Homo sapiens) (Q92830 whole entry, looked up): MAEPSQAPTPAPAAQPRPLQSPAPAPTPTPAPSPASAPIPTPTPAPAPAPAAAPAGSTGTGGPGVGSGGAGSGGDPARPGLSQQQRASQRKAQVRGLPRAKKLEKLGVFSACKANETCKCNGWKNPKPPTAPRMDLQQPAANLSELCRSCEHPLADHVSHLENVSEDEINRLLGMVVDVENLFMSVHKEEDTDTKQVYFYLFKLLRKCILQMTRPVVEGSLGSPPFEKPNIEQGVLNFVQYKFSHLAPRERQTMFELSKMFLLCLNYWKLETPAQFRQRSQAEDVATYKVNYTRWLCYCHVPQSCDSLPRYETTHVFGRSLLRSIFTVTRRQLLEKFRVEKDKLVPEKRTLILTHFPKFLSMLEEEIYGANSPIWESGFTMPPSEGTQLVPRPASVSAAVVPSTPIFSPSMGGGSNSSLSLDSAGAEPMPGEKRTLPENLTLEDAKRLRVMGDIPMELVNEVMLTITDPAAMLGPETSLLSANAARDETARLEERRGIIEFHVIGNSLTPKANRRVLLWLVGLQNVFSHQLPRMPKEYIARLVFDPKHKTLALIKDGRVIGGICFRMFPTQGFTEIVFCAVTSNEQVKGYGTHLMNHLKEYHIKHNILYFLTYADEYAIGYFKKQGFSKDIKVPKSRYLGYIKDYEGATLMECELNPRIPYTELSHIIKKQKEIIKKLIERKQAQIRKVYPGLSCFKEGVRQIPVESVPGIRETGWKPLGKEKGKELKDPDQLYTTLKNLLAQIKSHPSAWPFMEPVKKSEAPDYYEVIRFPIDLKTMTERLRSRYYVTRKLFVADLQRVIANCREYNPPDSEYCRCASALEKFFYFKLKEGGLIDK
SMILES,"activity change, negative = inhibition",Potency
COc1ccc(NC(=O)COCc2cc(-c3ccco3)on2)cc1,-2.39% (inactive),
Cc1nc2cnc(N3CCN(C)CC3)nc2n(C[C@H]2CCCO2)c1=O,-20.2% (inactive),
CC(=O)OCC(=O)[C@@]1(O)CCC2C3CCC4=CC(=O)CC[C@]4(C)C3C(=O)C[C@]21C (stereo partly drawn),22% (inactive),
COc1ccccc1-c1cc(NCc2cccs2)ncn1,-5.87% (inactive),
O=c1c(O)c(-c2ccc(O)cc2)oc2ccccc12,-23.8% (inactive),
CCCCOc1ccc(Cn2c(=O)oc3ccc(C)cc32)cc1OC,-18.2% (inactive),
CCNc1ncc2ncc(=O)n(Cc3cccc(OC)c3)c2n1,-13.7% (inactive),
CC1OC(OCC2OC(Oc3c(-c4ccc(O)c(O)c4)oc4cc(O)cc(O)c4c3=O)C(O)C(O)C2O)[C@@H](O)C(O)C1O (stereo partly drawn),-15.9% (inactive),
Cc1cnc(CNc2cc(-c3c(C)noc3C)ncn2)cn1,-10.5% (inactive),
O=C1OCCN1C(=O)[C@H]1[C@H](c2ccc(Cl)cc2)C(c2cccc(Cl)c2)=NN1c1ccc(Br)cc1,,inactive and 12.6 µM (active)
CN1CCN(c2ncc3nc(-c4ccc(Cl)cc4)c(=O)n(-c4ccccc4)c3n2)CC1,-9.91% (inactive),
COc1cccc(Cn2c(=O)cnc3cncnc32)c1,,inactive
CCCCC/C=C\C/C=C\CCCCCCCCCC(=O)O,-12.3% (inactive),
CCN(c1ccccc1)S(=O)(=O)c1cc(C(=O)NCc2ccccn2)ccc1C,-1.59% (inactive),
C[C@@H](O)[C@@H]1NC(=O)[C@H](CCCCN)NC(=O)[C@H](Cc2c[nH]c3ccccc23)NC(=O)[C@H](Cc2ccccc2)NC(=O)[C@H](Cc2ccccc2)NC(=O)[C@H](CC(N)=O)NC(=O)[C@H](CCCCN)NC(=O)[C@@H](NC(=O)[C@@H]2CCCN2)CSSC[C@@H](C(=O)N[C@@H](CCCCN)C(=O)O)NC(=O)[C@H](CO)NC(=O)[C@H](CO)NC(=O)[C@H](Cc2ccccc2)NC1=O,-18.2% (inactive),
CN(Cc1ccco1)c1ncncc1-c1ccoc1,-17% (inactive),
COc1ccc(NC(=O)N2CC3(CCN(C(C)=O)CC3)C2)cc1,-3.46% (inactive),
COCCNC(=O)Nc1ccc2nc(-c3ccco3)c(-c3ccco3)nc2c1,,17.8 µM (active)
CN1CCN2c3ccccc3Cc3ccccc3[C@@H]2C1,-1.21% [at 21.4 µM] (inactive),
c1ccc2c(Nc3ccncc3)nc(-c3ccoc3)nc2c1,-26.1% (inactive),
COc1cccc(-c2cc(NCCc3c[nH]c4ccc(OC)cc34)ncn2)c1,-21.1% (inactive),
Cc1c(C)n(Cc2ccc(Cl)cc2)c2ccc(C(=O)N3CCN(c4ccccc4F)CC3)cc12,3.04% (inactive),
Cc1cc2oc(=O)cc(-c3ccccc3)c2c(C)c1/C=C/c1ccc(F)cc1,7.85% [at 88.6 µM] (inactive),
CC(C)[C@@H]1NC(=O)[C@H](Cc2ccccc2)NC(=O)[C@@H](CC(=O)O)NC(=O)CNC(=O)[C@H](CCCNC(=N)N)NC1=O,10.5% (inactive),
COc1cc(OC)cc(C(=O)NC(=S)N2CCN(c3ccc(C(F)(F)F)cc3[N+](=O)[O-])CC2)c1,,2 µM (active)
COc1ccccc1CCn1c(=O)c(-c2cn(C)c3ccccc23)nc2cncnc21,-1.86% (inactive),
O=c1[nH]c(=S)[nH]c2[nH]c(=S)[nH]c12,,4.47 µM (active) and 3.55 µM (active)

SMILES,"activity change, negative = inhibition",Potency
CC1(C)OC2CC3C4CCC5=CC(=O)CCC5(C)C4(F)C(O)CC3(C)[C@]2(C(=O)CCl)O1 (stereo partly drawn),4.95% (inactive),
CC[C@H](C)[C@H](NC(=O)[C@H](CCCNC(=N)N)NC(=O)[C@H](CCCNC(=N)N)NC(=O)[C@H](CC(C)C)NC(=O)[C@H](Cc1ccccc1)NC(=O)CNC(=O)CNC(=O)[C@@H](N)Cc1ccc(O)cc1)C(=O)N[C@@H](CCCNC(=N)N)C(=O)N1CCC[C@H]1C(=O)N[C@@H](CCCCN)C(=O)N[C@@H](CC(C)C)C(=O)N[C@@H](CCCCN)C(=O)N[C@@H](Cc1c[nH]c2ccccc12)C(=O)N[C@@H](CC(=O)O)C(=O)N[C@@H](CC(N)=O)C(=O)N[C@@H](CCC(N)=O)C(=O)O,21.9% (inactive),
N#CCCn1c(=O)c(-c2cc(F)cc(F)c2)nc2cnc(Oc3ccccc3)nc21,-10.8% (inactive),
C[C@@H]1C(c2ccc(F)cc2)=NN(c2ccc(Br)cc2)[C@H]1C(=O)N1CCOC1=O,,inactive
CCOC(=O)c1sc(NC(=O)CSc2nc(C)cc(C(F)(F)F)n2)c(C#N)c1C,0% (inactive),
Nc1ncnc2c1c(I)cn2[C@@H]1C[C@H](N)[C@@H](O)[C@H]1O,-11.2% (inactive),
O=c1c(-c2ccc(F)cc2)nc2cnc(N3CCNCC3)nc2n1Cc1cccs1,-23.1% (inactive),
CC1=C/C(=N\OS(=O)(=O)c2ccccc2)C=CC1=O,,14.1 µM (active)
CC(=O)CC(c1ccccc1)C1C(=O)Oc2ccccc2C1=O (stereo not drawn),-14.4% (inactive),
O=C(c1ccncc1)N1CCC2(CCCN(C(c3ccccc3)c3ccccc3)C2)CC1,-12.2% (inactive),
Cn1cc(-c2nc3cncnc3n(-c3ccccc3)c2=O)c2ccccc21,-4.06% (inactive),
O=C(Nc1c(C(=O)N2CCCCC2)cnn1-c1ccccc1)c1ccco1,,17.8 µM (active)
C=C(C)C1CC=C(CO)CC1 (stereo not drawn),0.773% (inactive),
CC(C)c1ccc(Cn2c(COc3ccccc3)nc3ccccc32)cc1,-16.6% (inactive),
CC(C)NC(=O)N1CC[C@@]2(CCCN(C(=O)c3ccco3)C2)C1,-4.07% (inactive),
CCC(C)C(N)C1=NC(C(=O)NC(CC(C)C)C(=O)NC(CCC(=O)O)C(=O)NC(C(=O)NCCCCC2NC(=O)C(CC(N)=O)NC(=O)C(CC(=O)O)NC(=O)C(Cc3cnc[nH]3)NC(=O)C(Cc3ccccc3)NC(=O)C(C(C)CC)NC(=O)C(CCCN)NC2=O)C(C)CC)CS1 (stereo not drawn) (cyclo(DNK([Ile-Glu-Leu-X1])[Orn]IFH); configuration not given here),12.2% (inactive),
O=C(CN(c1cc(C(F)(F)F)ccc1Cl)S(=O)(=O)c1ccccc1)NCc1cccnc1,-8.69% (inactive),
COc1ccc(CNc2ncnc3ccc(-c4cccnc4)cc23)c(OC)c1,-12.1% (inactive),
Nc1nc2nc(Cl)[nH]c2c(=O)[nH]1,2.74% (inactive),
Fc1ccc(Cl)cc1-c1nc(Nc2ccncc2)c2nccnc2n1,-19.4% (inactive),
COc1ccc(CNc2ncncc2-c2ccccc2OC)c(OC)c1,,inactive
O=C(c1cnccn1)N1CCC[C@@]2(CCN(Cc3ccncc3)C2)C1,7.32% (inactive),
Brc1ccc(C2=NCCC(c3ccccc3)O2)cc1 (stereo not drawn),16.1% [at 88.6 µM] (inactive),
CC(C)(O)CCC(O)[C@@](C)(O)C1CC[C@]2(O)C3=CC(=O)C4CC(O)C(O)C[C@]4(C)C3CC[C@]12C (stereo partly drawn),2.5% (inactive),
COc1ccc(C(=O)N2CCC3(CCCN(C(c4ccccc4)c4ccccc4)C3)CC2)cc1,-8.68% (inactive),
CC(C)C1=CC2=CC[C@@H]3[C@](C)(CO)CCC[C@]3(C)C2CC1 (stereo partly drawn),,inactive
